We go through 14 compounds from PubChem BioAssay.

The source made the active and inactive calls.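 The calls were made as follows, unless noted: active = inhibition of the reporter signal at or above 50%; inactive = inhibition below 50%.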

Assay [1] is described as follows: inhibitors of TNFa-induced NFkB p65 translocation, primary screen, imaging, HUVEC, MLSMR starter and 10KST1 sets (AID 438;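 active = inhibition above 20% together with a positive visual image hit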;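 also: compound added about 3h40 before a 20 min TNFalpha stimulation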;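 as to inhibition: signal is the nuclear over cytoplasmic p65 intensity ratio per well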). As to conditions: HUVEC TNFa-induced p65 nuclear translocation; cell count: measured here: nuclei count (cytotoxicity indicator), at 2.08 µM; inhibition: at 2 µM, stronger effect = higher value, 0% TNFa-plus-vehicle, 100% no-TNFa wells.
Assay [2] in a line: inhibitors of mutant huntingtin aggregation, primary screen, imaging, exon1htt(103Q)mCFP cells, high-content imaging (AID 483;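 active = visual image review flags a hit and inhibition of aggregation exceeds 20%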;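 also: compound exposure lasted 3 days before fixation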;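 as to nuclei count: percent of the per-plate median nuclei count of sample wells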). As to conditions: exon1htt(103Q)mCFP cell line, aggregate imaging, at 2 µM; inhibition of aggregation: stronger effect = higher value; nuclei count: measured here: cell count, toxicity.
Assay [3] can be described thus: inhibitors of E-selectin induction by TNFa, primary screen, imaging, HUVEC, immunofluorescence, MLSMR starter and 10KST1 sets (AID 487;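 active = visually confirmed hit in the image check and inhibition above 20%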;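 as to inhibition: signal is fraction of cell area covered by stained E-selectin grains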;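 as to nuclei count: 100% = median nuclei count of all wells on the same plate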). Particulars: HUVEC TNFalpha-induced E-selectin immunofluorescence imaging, at 2 µM; inhibition: stronger effect = higher value; nuclei count: measured here: cell number, toxicity.
The target in assay [4] is Voltage-gated potassium channel subunit beta-2 (Rattus norvegicus) (UniProt P62483). As to the kind of experiment: KvBeta enzyme negative modulators, primary screen, biochemical, NADPH fluorescence (AID 622;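 active = fluorescence slope higher than the sample average by over 3 SD, cut at about -0.22 in these data, passing the limit was not always enough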;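 also: slope of raw intensity against log time taken from 70 to 1610 s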). As to conditions: recombinant KvBeta, 4-cyanobenzaldehyde reduction, at 10 µM, stronger effect = higher value.
Chain of Voltage-gated potassium channel subunit beta-2 (Rattus norvegicus) (P62483 whole entry, looked up): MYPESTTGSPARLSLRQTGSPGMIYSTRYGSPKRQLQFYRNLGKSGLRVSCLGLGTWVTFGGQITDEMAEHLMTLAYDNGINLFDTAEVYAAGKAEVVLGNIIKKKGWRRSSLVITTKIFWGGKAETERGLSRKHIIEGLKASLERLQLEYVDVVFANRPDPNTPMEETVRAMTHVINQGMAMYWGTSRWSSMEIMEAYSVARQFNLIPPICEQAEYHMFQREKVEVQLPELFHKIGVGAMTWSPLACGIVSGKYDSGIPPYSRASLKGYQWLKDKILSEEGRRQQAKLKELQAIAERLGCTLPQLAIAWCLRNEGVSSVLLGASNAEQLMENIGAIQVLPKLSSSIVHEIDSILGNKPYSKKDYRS
Assay [5] shares this target. As to the kind of experiment: KvBeta positive modulators, primary screen, biochemical, NADPH fluorescence (AID 623;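 active = NADPH fluorescence slope more negative than the mean of all samples by about 3 SD, 99.7% confidence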;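 also: fluorescence intensity change per second fitted from 20 to 320 s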). Particulars: Recombinant KvBeta, NADPH fluorescence decrease slope, 10 min; at 10 µM; stronger effect = lower value.
Assay [6] deals with Alpha-2C adrenergic receptor (Homo sapiens) (UniProt P18825). As to the kind of experiment: modulators of alpha2C/GIRK thallium flux, primary screen, cell-based, HEK293 alpha2C/GIRK1/2 (AID 624;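 active = fluorescence slope after compound addition differing from the mean of all screened samples at 99.7% confidence, in either direction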;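 also: slope of fluorescence ratio to pre-addition baseline per second over 15 to 24 s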). Particulars: thallium flux BTC fluorescence, at 10 µM, actives lie on both sides.
Chain of Alpha-2C adrenergic receptor (Homo sapiens) (P18825 whole entry, looked up): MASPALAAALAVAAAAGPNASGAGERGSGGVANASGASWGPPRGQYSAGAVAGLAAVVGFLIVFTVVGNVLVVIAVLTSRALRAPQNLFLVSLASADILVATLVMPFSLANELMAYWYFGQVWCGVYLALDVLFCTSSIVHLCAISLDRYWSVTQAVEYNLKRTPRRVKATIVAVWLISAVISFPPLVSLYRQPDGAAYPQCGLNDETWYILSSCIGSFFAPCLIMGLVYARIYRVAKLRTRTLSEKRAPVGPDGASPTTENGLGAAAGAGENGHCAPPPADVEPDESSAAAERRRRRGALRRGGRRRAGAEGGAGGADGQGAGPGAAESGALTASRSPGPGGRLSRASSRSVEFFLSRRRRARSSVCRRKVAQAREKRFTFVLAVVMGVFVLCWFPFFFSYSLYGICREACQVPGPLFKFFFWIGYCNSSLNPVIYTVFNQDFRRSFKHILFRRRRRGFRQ
Assay [7] can be described thus: inhibitors of Sendai virus-induced IRF3 signaling, primary screen, TLR/RLR signaling modifier project, cell-based, Sendai virus stimulus, luciferase, 10K MLSCN set (AID 602276;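 active = inhibition at or above 50% at 10 µM; inactive = inhibition below 50%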;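 also: firefly luciferase from ISG56 promoter only with Renilla not read in this screen; 0% = Sendai virus plus DMSO and 100% = medium plus DMSO without virus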). Particulars: HEK293 RL24 IRF3 luciferase reporter, at 10 µM, stronger effect = higher value. A general note: In a reporter assay the amount or activity of a reporter protein is the signal.
Assay [8] is described as follows: inhibitors of poly I:C-induced TLR3 signaling, primary screen, cell-based, poly I:C stimulus, luciferase, 10K MLSCN set (AID 602277). Particulars: HEK293-TLR3 RL24 IRF3 luciferase reporter, at 10 µM, stronger effect = higher value.

The inhibition is the relative decrease from the control value, in per cent. Turning to `O=C(Nc1ccc2c(c1)OCCO2)NC1CCCCC1`, in assay [1], the cell count amounted to 379. Besides, the inhibition in assay [1] was 0.5% (inactive); in assay [3], -33.5% (inactive); in assay [7], -28.7% (inactive); in assay [8], -68.9% (inactive). Also, the inhibition of aggregation in assay [2] is 20.1% (inactive). Besides, the nuclei count in assay [2] was 58.3%; in assay [3], 102%. Moreover, the fluorescence slope in assay [4] is -0.487 (inactive). Moreover, the NADPH fluorescence slope in assay [5] is -1.2e-05 (inactive). In assay [6], the slope is 0.00607 (inactive).
`CCCCOC(=O)C1=C(C)Nc2ncnn2C1c1cccc(OC)c1OC` (centres undefined): in assay [1], the cell count came to 655. In addition, the inhibition was 12.8% (inactive) in assay [1], -71.2% (inactive) in assay [3], 12.8% (inactive) in assay [7] and 9.22% (inactive) in assay [8]. Moreover, the inhibition of aggregation in assay [2] is -20.9% (inactive). Moreover, the nuclei count was determined as 113% in assay [2] and 111% in assay [3]. The fluorescence slope in assay [4] is -0.403 (inactive). Moreover, in assay [5], the NADPH fluorescence slope was -4e-05 (inactive). Moreover, in assay [6], the slope is 0.00417 (inactive).
For `OCCNCC(O)Cn1ccc2ccccc21` (centres undefined), in assay [1], the cell count is 410. In addition, the inhibition in assay [1] is -8.2% (inactive); in assay [3], -53.1% (inactive); in assay [7], 12.3% (inactive); in assay [8], 16.7% (inactive). In addition, the inhibition of aggregation in assay [2] was -0.3% (inactive). In addition, the nuclei count in assay [2] stood at 84.3%; in assay [3], 181%. The fluorescence slope in assay [4] was -0.624 (inactive). In addition, the NADPH fluorescence slope in assay [5] is -5e-05 (inactive). Also, the slope in assay [6] was 0.007 (inactive).
For the compound `CN(C)c1cccc(NC(=O)CCc2ccccc2)c1`, the cell count in assay [1] came to 503. For the same compound, the inhibition in assay [1] was -5.1% (inactive); in assay [3] it was -7.2% (inactive); in assay [7], -9.67% (inactive); in assay [8], -5.4% (inactive). Also, the inhibition of aggregation in assay [2] was -5.3% (inactive). Also, the nuclei count in assay [2] was determined as 106%; in assay [3] it was 95.9%. For the same compound, the fluorescence slope in assay [4] was -0.594 (inactive). For the same compound, in assay [5], the NADPH fluorescence slope is 9.8e-06 (inactive). The slope in assay [6] was 0.00703 (inactive).
Turning to `O=C(C(Cc1ccccc1)n1cccc1)N1CCCCCC1` (centres undefined), the cell count in assay [1] worked out at 690. In addition, the inhibition in assay [1] is -1.6% (inactive); in assay [3], -42.3% (inactive); in assay [7], 3.28% (inactive); in assay [8], 25.3% (inactive). Also, in assay [2], the inhibition of aggregation was 8.2% (inactive). The nuclei count came out at 104% in assay [2] and 115% in assay [3]. Further, in assay [4], the fluorescence slope was -0.517 (inactive). In addition, the NADPH fluorescence slope in assay [5] was -1.7e-05 (inactive). Moreover, in assay [6], the slope was 0.00572 (inactive).
Take `CC(=O)N(c1ccc(Br)cc1)C1C=CS(=O)(=O)C1` (centres undefined): the cell count in assay [1] stood at 476. Further, the inhibition in assay [1] was 3.9% (inactive); in assay [3] it was -13.7% (inactive); in assay [7], 13.8% (inactive); in assay [8], 30% (inactive). Moreover, the inhibition of aggregation in assay [2] is 25.9% (inactive). For the same compound, the nuclei count came out at 49.7% in assay [2] and 102% in assay [3]. Besides, the fluorescence slope in assay [4] is -0.551 (inactive). Besides, the NADPH fluorescence slope in assay [5] was -4.3e-05 (inactive). Also, in assay [6], the slope was 0.00701 (inactive).
As to `CC(C)OC(=O)CSc1nnc(-c2cccnc2)n1Cc1ccccc1`, the cell count in assay [1] is 706. In addition, the inhibition is -16.4% (inactive) in assay [1], 5.1% (inactive) in assay [3], 8.88% (inactive) in assay [7] and 10.9% (inactive) in assay [8]. The inhibition of aggregation in assay [2] was 8.1% (inactive). Moreover, the results for the nuclei count in assay [2] and in assay [3] were 88.7% and 98.8%, respectively. Moreover, the fluorescence slope in assay [4] was -0.356 (inactive). For the same compound, the NADPH fluorescence slope in assay [5] is -4.8e-05 (inactive). Moreover, in assay [6], the slope was 0.00509 (inactive).
As for `OCc1nc2ccccc2n1CCCOc1ccccc1`, the cell count in assay [1] is 291. The inhibition was -6% (inactive) in assay [1], -17.2% (inactive) in assay [3], -34.5% (inactive) in assay [7] and -119% (inactive) in assay [8]. For the same compound, the inhibition of aggregation in assay [2] is 11.9% (inactive). Moreover, the nuclei count turned out to be 87% in assay [2] and 96.5% in assay [3]. In assay [4], the fluorescence slope is -0.382 (inactive). Moreover, in assay [5], the NADPH fluorescence slope is -5.7e-05 (inactive). The slope in assay [6] was 0.00561 (inactive).
Regarding `CC(C)[C@H](NC(=O)NCc1ccc(Cl)cc1)C(=O)O`, the cell count in assay [1] stood at 190. The inhibition was -16.4% (inactive) in assay [1], 11.6% (inactive) in assay [3], 13% (inactive) in assay [7] and 19.3% (inactive) in assay [8]. The inhibition of aggregation in assay [2] was 20.4% (inactive). Further, the values for the nuclei count in assay [2] and in assay [3] were 70.5% and 87.2%, respectively. Besides, the fluorescence slope in assay [4] is -0.604 (inactive). The NADPH fluorescence slope in assay [5] was -3.7e-05 (inactive). Moreover, the slope in assay [6] is 0.00337 (inactive).
On to `O=C(Nc1ccc(N2CCCC2)cc1)c1ccc(Br)o1`, for which the cell count in assay [1] worked out at 303. Besides, the inhibition in assay [1] was -8.4% (inactive); in assay [3], -59.6% (inactive); in assay [7] it was -34% (inactive); in assay [8], -152% (inactive). The inhibition of aggregation in assay [2] was 36.8% (inactive). Further, the nuclei count amounted to 94.4% in assay [2] and 94.7% in assay [3]. Also, the fluorescence slope in assay [4] is -0.398 (inactive). Also, in assay [5], the NADPH fluorescence slope is -6.5e-05 (inactive). The slope in assay [6] was 0.00868 (inactive).
As to `CCOC(=O)c1cc(-c2nnc(-c3ccc(Oc4ccccc4)cc3)o2)c(C)nc1C`, the cell count in assay [1] amounted to 761. Besides, the inhibition is -3.9% (inactive) in assay [1], -20.7% (inactive) in assay [3], 7.09% (inactive) in assay [7] and 12.2% (inactive) in assay [8]. The inhibition of aggregation in assay [2] was 17.5% (inactive). The nuclei count in assay [2] is 102%; in assay [3] it was 110%. In assay [4], the fluorescence slope was -0.499 (inactive). Besides, the NADPH fluorescence slope in assay [5] was -2.6e-05 (inactive). Also, the slope in assay [6] is 0.0114 (active).
For the compound `Cc1cc2ccccc2n1CCNC(=O)C1CC1`, in assay [1], the cell count is 709. Also, the inhibition in assay [1] is -6.9% (inactive); in assay [3] it was -35% (inactive); in assay [7], 11.4% (inactive); in assay [8], 33.2% (inactive). Also, the inhibition of aggregation in assay [2] was -3.6% (inactive). Moreover, the nuclei count came out at 107% in assay [2] and 120% in assay [3]. For the same compound, the fluorescence slope in assay [4] was -0.42 (inactive). In assay [5], the NADPH fluorescence slope was -3.8e-05 (inactive). In addition, in assay [6], the slope was 0.00596 (inactive).
Take `COc1cccc(C(=O)n2cnnc2N)c1OC`: the cell count in assay [1] amounted to 391. The inhibition in assay [1] is -2.4% (inactive); in assay [3], 41.5% (inactive); in assay [7], 16.3% (inactive); in assay [8] it was 21.1% (inactive). In addition, the inhibition of aggregation in assay [2] was 1% (inactive). For the same compound, the nuclei count in assay [2] came out at 109%; in assay [3], 102%. Moreover, the fluorescence slope in assay [4] is -0.382 (inactive). Moreover, in assay [5], the NADPH fluorescence slope is 8e-06 (inactive). Moreover, in assay [6], the slope is 0.00713 (inactive).
With `CCn1c(SCC(=O)c2ccc(Cl)cc2)nnc1-c1ccoc1C`, the cell count in assay [1] was found to be 352. For the same compound, the inhibition in assay [1] was 0.2% (inactive); in assay [3], -69.1% (inactive); in assay [7], 3.62% (inactive); in assay [8], 5.26% (inactive). In addition, in assay [2], the inhibition of aggregation was -24% (inactive). Besides, the nuclei count was 110% in assay [2] and 108% in assay [3]. Also, the fluorescence slope in assay [4] was -0.503 (inactive). Besides, the NADPH fluorescence slope in assay [5] was -6.2e-05 (inactive). The slope in assay [6] was 0.00727 (inactive).
